From PubChem
In the library only some 1.8% were active in any assay of this set; here they are far more common.
GLP1R inv ag – qHTS of GLP-1 Receptor Inverse Agonists (Inhibition Mode); Glucagon-like peptide 1 receptor (Homo sapiens), P43220; HEK293 GLP-1R CRE-luciferase, luminescence, 24 h; GLP-1R form is constitutively active; Potency, µM (top dose mostly 38.3 µM), for inactives: top-dose activity change, negative = inhibition, hits mostly inhibitors; actives 1.6% (n = 410,000); further: on the % scale 0 is the no-effect control and ±100 the full control effect; nearly all actives have a fitted effect of over 55% in size
Target sequence (P43220 whole entry, looked up): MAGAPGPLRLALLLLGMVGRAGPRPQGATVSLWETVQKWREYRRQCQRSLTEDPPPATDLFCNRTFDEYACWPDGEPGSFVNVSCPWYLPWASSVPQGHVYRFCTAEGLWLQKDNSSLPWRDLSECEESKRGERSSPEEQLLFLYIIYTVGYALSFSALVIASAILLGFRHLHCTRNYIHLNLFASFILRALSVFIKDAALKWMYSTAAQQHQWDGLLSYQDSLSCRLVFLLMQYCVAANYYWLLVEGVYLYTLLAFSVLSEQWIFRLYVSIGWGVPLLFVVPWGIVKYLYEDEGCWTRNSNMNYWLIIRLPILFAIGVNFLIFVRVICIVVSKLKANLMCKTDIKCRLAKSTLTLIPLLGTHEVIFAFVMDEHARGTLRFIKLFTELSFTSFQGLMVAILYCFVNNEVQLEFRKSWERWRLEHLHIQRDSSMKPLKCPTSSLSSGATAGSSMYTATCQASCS
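Luminescence readout: a drop in cAMP-driven luciferase signal flags inverse agonism at a constitutively active GLP-1R stably expressed in HEK293. Compound exposure lasted 24 hr at 37 deg C, 5% CO2.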
GLP-1R agonist – qHTS of GLP-1 Receptor Agonists. HEK293 GLP-1R CRE-luciferase, luminescence, 4-6 h; cells express a hypersensitive GLP-1R form. Potency, µM (doses to about 45.6 µM), for the others: at the highest dose activation, most hits filed as activators. actives 0.007% (n = 380,000); further: % of control where 0% means no effect
RGS4 inh – Inhibitors of Regulator of G Protein Signaling (RGS) 4: qHTS; Regulator of G-protein signaling 4 (Homo sapiens), P49798; Transcreener GDP fluorescence polarization, RGS4-accelerated GTP hydrolysis; Potency, µM (doses to about 114 µM), for inactives: at the highest dose activity change, negative = inhibition, most hits filed as inhibitors; actives 0.039% (n = 390,000); AID 504845, 2011; further: on the % scale 0 is the no-effect control and ±100 the full control effect; nearly all actives have a fitted effect of over 75% in size
Target sequence (P49798 whole entry, looked up): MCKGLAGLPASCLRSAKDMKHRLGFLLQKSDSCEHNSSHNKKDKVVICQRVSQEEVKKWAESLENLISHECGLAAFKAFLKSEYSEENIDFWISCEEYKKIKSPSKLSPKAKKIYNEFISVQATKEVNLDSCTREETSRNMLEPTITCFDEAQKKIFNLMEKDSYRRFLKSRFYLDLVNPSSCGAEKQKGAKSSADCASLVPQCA
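MLSMR compounds (23 nl, pin-transferred) preincubated 10 min at room temperature with a 500nM (2x) first reagent, then RGS4 at 900nM (2x) plus Transcreener GDP mix added; fluorescence polarization (620/688 nm) read before and after 90 min at 30 °C.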
HEK293 tox – qHTS of GLP-1 Receptor Inverse Agonists: Cytotox Screen; HEK293 cAMP-luciferase reporter cells, luminescence, 24 h; Potency, µM (series often up to 38.3 µM), for inactives: at the top dose activity change, negative = inhibition, actives largely listed as inhibitors; actives 0.13% (n = 410,000); AID 624418, 2012;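 further: loss of luciferase light is scored as toxicity; on the % scale 0 is the no-effect control and ±100 the full control effect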
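Compound-treated cells are incubated 24 hr at 37 deg C under 5% CO2 after a 12 hour attachment period, then luciferase detection reagent is added and luminescence is measured following 12 min at room temperature; lowered signal indicates toxicity.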
KAT2A inh – qHTS Assay for Inhibitors of GCN5L2; Histone acetyltransferase KAT2A (Homo sapiens), Q92830; GCN5L2 HAT assay, ThioGlo1 CoA-SH fluorescence; Potency, µM (highest dose often 58.9 µM), inactives show at the top dose activity change, negative = inhibition, usual class: inhibitors; actives 0.21% (n = 390,000); further: on the % scale 0 is the no-effect control and ±100 the full control effect
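Free CoA generated was detected with ThioGlo1 (50uM) fluorescence at Ex340nm/Em540nm, read immediately and after 20 min at room temperature. Enzyme, 20 nM in HEPES pH 7.5 buffer, saw compounds 15 min before adding 75uM H3(1-25) peptide and 70uM acetyl-CoA.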
PTHR1 agonist – qHTS for PTHR1 Agonists: Primary Screen | Parathyroid hormone/parathyroid hormone-related peptide receptor (Homo sapiens), Q03431 | HEK293 GP2 PTHR1 cells, GloSensor cAMP luminescence, 1 h | Potency, µM (doses to about 115 µM), for the others: top-dose activation, hits mostly activators | actives 0.075% (n = 410,000); further: nearly all actives have a fitted effect of over 55% in size
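HEK-293-derived GP2 cells expressing PTHR1 and a GloSensor cAMP reporter, 3,000/well, plated overnight, given luciferin plus IBMX (each 0.5 mM as added) for 1 h at 37 °C, then compound for 1 h at 37 °C. Luminescence was read after 15 min at room temperature.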
* = called active by the depositor; i = inactive; ? = inconclusive; / = not tested or not shown; ! = a repeat was not active; [ ] = remark or other dose. The call rests on the fitted dose curve; in most records, active means well fitted curve in the direction sought with a large enough effect; inconclusive means small, poorly fitted or top-dose-only effect, or another doubt; inactive means no such curve, though single readings can be large; an effect the other way counts as inactive or inconclusive. Potency means the concentration at half of the fitted maximal effect.

SMILES	GLP1R inv ag	GLP-1R agonist	RGS4 inh	HEK293 tox	KAT2A inh	PTHR1 agonist
Cc1ccc(O)c(-c2cc(-c3ccccc3C)[nH]n2)c1	5.6µM*	0%	-3%	?	-11%	-18%
CCOC(=O)C1=CN(Cc2ccco2)S(=O)(=O)N(C)C1c1ccc2ccccc2c1 (stereo not given)	10µM*	2%	-40%	-11%	-13%	-14%
CCCCC/C=C\C/C=C\C/C=C\CCCCC(=O)O	44%	22%	?	12%	14µM*!	-23%
NC[C@@H]1O[C@@H](O[C@H]2[C@H](O)[C@H](O[C@@H]3O[C@H](CO)[C@@H](O)[C@H](N)[C@@H]3O)[C@@H](N)C[C@H]2N)[C@H](N)C[C@@H]1O	/	0%[19.8 µM]	/	/	?	/
O=C(/C=C/c1cccc([N+](=O)[O-])c1)NCCSCc1c(Cl)cccc1Cl	?	7%	-26%	10%	-14%	i
COc1ccc(NC(=O)CC2C(=O)N(C)C(=S)N2CCc2ccc(F)cc2)cc1 (stereo not given)	11µM*	5%	3%	-21%	2%	-19%
CCCCN(CCCC)c1ncnc2nc[nH]c12	4.5µM*	8%	24%	-8%	-1%	i
COc1ccccc1N1CCN(C(=O)CSc2nc3ccccc3nc2Cc2ccccc2)CC1	11µM*	2%	12%	-15%	-15%	-18%
O=C(Nc1ccccc1)Nc1csc2ccccc12	8.9µM*	0%	-5%	0%	-5%	-5%
CCN(c1ccccc1)S(=O)(=O)c1ccc(C(=O)Nc2c(C)n(C)n(-c3ccccc3)c2=O)cc1	-33%	9%	14%	-14%	0%	-9%
CC(NC(=O)Nc1nnc(C(F)(F)F)s1)(C(F)(F)F)C(F)(F)F	4.5µM*	-1%	-11%	?	-1%	-26%[57.5 µM]
Cc1cccc(-c2nc(CN3CCCC(C(=O)NCc4ccc(Cl)cc4)C3)c(C)o2)c1 (stereo not given)	-16%	/	-2%	1%	-9%	-16%
Cc1ccc(OCC(=O)Oc2c(C)cccc2C)cc1	-2%	-5%	-29%	3%	-3%	-41%
COc1ccc(NC(=O)/C=C/c2cc(Br)ccc2OC)cc1	?	-15%	18%	6%	?	-8%[57.5 µM]
O=C(NCC12CC3CC(CC(C3)C1)C2)c1cc2n(n1)C(C(F)(F)F)CC(c1ccco1)N2 (stereo not given)	3.5µM*	1%	-6%	-9%	?	i
CC1CCC/C=C/C(=O)c2c(O)cc(O)cc2CC(=O)O1 (stereo not given)	5µM*	-10%	-5%	?	?	-96%
CCn1cc([N+](=O)[O-])c(C(=O)Nc2nc3ccc(OC)cc3s2)n1	33%	0%	-26%	5%	-3%	i
CC(C)(C)NC[C@H](O)CSc1nc(-c2ccc(C(N)=O)s2)cs1	/	10%	/	/	-25%	/
COC(=O)C1=C(N)Oc2cc(N(C)C)ccc2C1c1ccccc1OC (stereo not given)	6.3µM*	-3%	-25%	7%	-17%	i
CCOc1ccc(-n2cc(-c3ccccc3)c3c(NCc4ccc(F)cc4)ncnc32)cc1	1.4µM*	/	-4%	-3%	-2%	i
CCCCc1ccc(NC(=O)CC(C)(C)C)cc1	11µM*	12%	-3%	8%	-3%	-21%
COc1ccc(CNCCC2(Cc3ccccc3)CC(C)N(C)CC2C)cc1OC (stereo not given)	?	1%	15%	-5%	1%	-94%
Cc1ccc(C(=O)NC(C)c2ccc(F)cc2)cc1 (stereo not given)	2%	2%	14%	-14%	37%	i
COc1ccc(C2=NC3(CCCCCC3)N(CC(=O)Nc3cccc(Cl)c3)C2=O)cc1	11µM*	/	18%	-26%	-19%	-37%
CCCCCCSc1ccc([C@@H]2[C@@H]3C(=O)N(C)C(=O)[C@@H]3[C@]3(C(=O)OC)CCCCN23)cc1OC	?	13%	-4%	-3%	-12%	-38%
SMILES	GLP1R inv ag	GLP-1R agonist	RGS4 inh	HEK293 tox	KAT2A inh	PTHR1 agonist
COc1ccc(-c2nc(CCNC(=O)c3ccccc3)cs2)cc1OC	49%	/	4%	-8%	8%	-83%
CC1CCN(CC(=O)Nc2ccc(N3CCCCCC3)cc2)CC1	2.8µM*	23%	-34%	-27%	-4%	i
COCc1cc(C)nc2sc3c(=O)n(-c4cc(C)ccc4C)nnc3c12	-6%	/	17%	0%	-8%	-20%
O=C1NN(C(=O)Nc2ccc(Br)cc2)C(c2ccccc2)C1c1ccccc1 (stereo not given)	/	/	/	/	-18%	/
Cc1ccc(OCCn2c(CCNC(=O)C(C)C)nc3ccccc32)cc1	7.9µM*	-3%	-8%	-11%	-1%	-19%[57.5 µM]
COc1ccc(OC)c(NC(=O)CSc2nnc3ccc(-c4ccccn4)nn23)c1	11%	4%	?	3%	1%	-13%
CCCCCCn1c(=O)n2n(c1=O)[C@@H]1CN(S(=O)(=O)c3ccc(C)cc3)C[C@]1(O)[C@@H](OC(=O)NCc1ccccc1)C2	11µM*	-3%	/	-17%	/	-4%
Cc1ccc(S(=O)(=O)NCc2ccc(C(=O)N3CCN(c4ccccn4)CC3)cc2)cc1	13µM*	-6%	-19%	-24%	-6%	-29%
CC(C)CC(=O)Nc1cccc(-c2csc(-c3ccccc3)n2)c1	10µM*	2%	-1%	-7%	-11%	-10%[57.5 µM]
CC1CCCC(C)N1c1nnc(N)s1 (stereo not given)	-10%	2%	-31%	1%	-5%	-17%
Oc1ccc(/C=N/Nc2cc(N3CCOCC3)nc(N3CCOCC3)n2)cc1O	25%	14%	-34%	-13%	-7%	i
CCSc1nc(C)cc(C)c1S(=O)(=O)c1ccccc1C	8.9µM*	-27%	-11%	-3%	-1%	-30%[57.5 µM]
